We go through 19 molecules from PubChem BioAssay (Tox21).

Experiment [1] can be described thus: qHTS RealTime-Glo MT Cell Viability Assay in HEK293 cells - 0 hour (AID 1224880). Note: nearly all actives have a fitted effect of over 45% in size. Note: potency is the fitted concentration of half-maximal effect. The essentials:
(§1)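 Kinetic, non-lysing viability readout. Seed HEK293 (600/well) with reagent, incubate 5 h at 37 C/5% CO2, pin 23 nL compound in DMSO, incubate at 37 C, read luminescence at 0, 8, 16, 24, 32, 40 h.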

Experiment [2] in a line: A CellTox Green Cytotoxicity Assay to monitor cytotoxicity in HEK293 cells - 32 hour (AID 1224881). Note: nearly all actives have a fitted effect of over 40% in size. The essentials:
(§2)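 Real-time, in one plate: 600 HEK293 cells/well with dead-cell DNA dye, pinned compound after 5 h, 37 C incubation over 40 h; viable cells give no appreciable fluorescence.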

Experiment [3] in a line: A CellTox Green Cytotoxicity Assay to monitor cytotoxicity in HepG2 cells - 0 hour (AID 1224882). Note: nearly all actives have a fitted effect of over 35% in size. The essentials:
(§3)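 Cytotoxicity was tracked as dead-cell DNA fluorescence in HepG2 cells treated with test compounds at 37 C; each time-point value comes from one kinetic series spanning 0, 8, 16, 24, 32 and 40 h.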

Experiment [4] can be described thus: A CellTox Green Cytotoxicity Assay to monitor cytotoxicity in HepG2 cells - 32 hour (AID 1224883). Note: nearly all actives have a fitted effect of over 50% in size. The essentials: as §3
Experiment [5] is described as follows: A CellTox Green Cytotoxicity Assay to monitor cytotoxicity in HEK293 cells - 8 hour (AID 1224884). Note: nearly all actives have a fitted effect of over 35% in size. The essentials:
as §2

Experiment [6] in a line: qHTS RealTime-Glo MT Cell Viability Assay in HepG2 cells - 16 hour (AID 1224885). Note: nearly all actives have a fitted effect of over 50% in size. The essentials: (§4)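 Compound treatment began 5 h after plating HepG2 cells (600/well) with NanoLuc luciferase and prosubstrate. Plates stayed at 37 C for 40 h; luminescence was captured at six time points, 0 h through 40 h.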
Experiment [7] in a line: qHTS RealTime-Glo MT Cell Viability Assay in HEK293 cells - 24 hour (AID 1224886). Note: top concentration of the series differs between compounds; nearly all actives have a fitted effect of over 50% in size. The essentials: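 Quantitative high-throughput screen of the Tox21 10K library in HEK293: cells and RealTime-Glo reagents plated together, compound added at 5 h, luminescence monitored through 40 h at 37 C.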
Experiment [8] can be described thus: qHTS RealTime-Glo MT Cell Viability Assay in HEK293 cells - 8 hour (AID 1224887). Note: top concentration of the series differs between compounds; nearly all actives have a fitted effect of over 50% in size. The essentials: as §1
Experiment [9] is described as follows: A CellTox Green Cytotoxicity Assay to monitor cytotoxicity in HEK293 cells - 16 hour (AID 1224888). Note: nearly all actives have a fitted effect of over 35% in size. Summed up: as §2
A short description of experiment [10]: qHTS RealTime-Glo MT Cell Viability Assay in HepG2 cells - 0 hour (AID 1224889). Note: nearly all actives have a fitted effect of over 50% in size. Note: potency is the fitted concentration of half-maximal effect. Summed up: as §4

Unmarked numbers belong to inactive results. Inconclusive results are not listed. The source made the active and inactive calls. Calls come from the whole dose curve; as a rule, active = well fitted curve in the direction sought with a large enough effect in the repeat runs; inconclusive = weak or mixed curves; inactive = no such curve, though single readings can be large; an effect the other way counts as inactive or inconclusive.

Turning to `C[Si](C)(C)C`, the Potency result in experiment [1], in [2], in experiment [4], in experiment [5], in experiment [7] and in experiment [8] was “inactive” throughout. The Potency entry in experiment [10] was “inactive”. Further, the molecule was classed as inactive in [3], in experiment [6] and in experiment [9].

For the molecule `Cc1cccc(C)c1NC(=O)c1ccccc1C(=O)O`, the Potency entry in [1], in experiment [2], in [4], in experiment [5], in experiment [7] and in experiment [8] was “inactive” each time. In addition, in experiment [10], the Potency entry is “inactive”. Further, the molecule was called inactive in [3], in experiment [6] and in [9].

In the case of `O=C(OCC1(COC(=O)c2cccnc2)CCCC(COC(=O)c2cccnc2)(COC(=O)c2cccnc2)C1O)c1cccnc1`, the Potency entry in experiment [1], in experiment [2], in experiment [4], in experiment [5], in experiment [7] and in [10] was “inactive” in each case. Further, the result in [3], in experiment [6] and in [9] was inactive.

`COC(=O)[C@@H]1[C@H]2C[C@H]3c4[nH]c5ccccc5c4CCN3C[C@@H]2CC[C@@H]1O`: the Potency entry in experiment [1], in experiment [2], in experiment [4], in [5] and in experiment [7] was “inactive” throughout. Besides, the outcome in experiment [3], in [6] and in experiment [9] was inactive.

As to `CC(=O)CCCCn1c(=O)c2c(ncn2C)n(C)c1=O`, the Potency entry in experiment [1], in [2], in [4], in experiment [5], in experiment [7] and in [8] was “inactive” each time. Besides, in [10], the Potency entry is “inactive”. In addition, the result in experiment [3], in experiment [6] and in experiment [9] was inactive.

As for `Cc1ccc(C=O)cc1C`, the Potency result in [1], in experiment [2], in [4], in experiment [5], in experiment [7] and in [8] was “inactive” throughout. The Potency entry in [10] was “inactive”. Moreover, the call in experiment [3], in experiment [6] and in experiment [9] was inactive.

`COC(=O)c1ccccc1C(=O)c1ccc(OCCN2CCCCC2)cc1`: the Potency result in [1], in [2], in experiment [4], in experiment [5] and in experiment [7] was “inactive” each time. Also, the molecule was called inactive in experiment [3], in experiment [6] and in [9].

With `CC(=O)c1ccc2c(c1)Cc1ccccc1-2`, the Potency entry in [1], in experiment [2], in experiment [4], in experiment [5], in experiment [7] and in [8] was “inactive” throughout. For the same molecule, the Potency result in experiment [10] was “inactive”. Moreover, the call in experiment [3], in experiment [6] and in [9] was inactive.

Regarding `BrCCCCCBr`, the Potency result in [1], in experiment [2], in [4], in [5], in experiment [7] and in experiment [10] was “inactive” each time. Moreover, the molecule was classed as inactive in experiment [3], in experiment [6] and in experiment [9].

For the molecule `Nc1ncnc(Nc2ccccc2)n1`, the Potency result in experiment [1], in experiment [2], in experiment [4], in [5], in experiment [7] and in [8] was “inactive” each time. Besides, in experiment [10], the Potency result was “inactive”. Besides, the call in [3], in [6] and in experiment [9] was inactive.

Turning to `COCCOCCOCCOCCOCCO`, the Potency result in [1], in [2], in [4], in [5], in [7] and in experiment [8] was “inactive” each time. Besides, in experiment [10], the Potency result is “inactive”. The molecule was called inactive in experiment [3], in [6] and in experiment [9].

In the case of `Cc1ccccc1OCC(O)CO` (stereo not given), the Potency entry in experiment [1], in experiment [2], in experiment [4], in [5], in experiment [7] and in experiment [8] was “inactive” in each case. The Potency result in experiment [10] is “inactive”. The outcome in [3], in experiment [6] and in experiment [9] was inactive.

On to `CC(C)C[C@H](NC(=O)CNC(=O)[C@H](Cc1ccc(O)cc1)NC(=O)[C@H](CO)NC(=O)[C@H](Cc1c[nH]c2ccccc12)NC(=O)[C@H](Cc1cnc[nH]1)NC(=O)[C@@H]1CCC(=O)N1)C(=O)N[C@@H](CCCN=C(N)N)C(=O)N1CCC[C@H]1C(=O)NCC(N)=O` (stereo in doubt), for which the Potency entry in [1], in experiment [2], in experiment [4], in experiment [5], in experiment [7] and in experiment [8] was “inactive” in each case. Also, in [10], the Potency entry was “inactive”. Moreover, the outcome in experiment [3], in [6] and in experiment [9] was inactive.

Consider `CCCC/C=C\CCCCCCCCCC=O`, for which the Potency result in [1], in [2], in experiment [4], in experiment [7], in experiment [8] and in experiment [10] was “inactive” throughout. The call in experiment [3], in [6] and in experiment [9] was inactive.

On to `CCN1CCc2nc(N)oc2CC1`, for which the Potency result in experiment [1], in experiment [2], in experiment [4], in [7] and in experiment [8] was “inactive” throughout. For the same molecule, the outcome in experiment [3], in experiment [6] and in experiment [9] was inactive.

With `O=C1c2cccc3c2[C@H](CCC3)CN1[C@@H]1CN2CCC1CC2`, the Potency entry in experiment [1], in experiment [2], in [4], in experiment [5], in [8] and in [10] was “inactive” throughout. The molecule was classed as inactive in experiment [3], in [6] and in [9].

On to `COCCOC(=O)C1=C(C)NC(C)=C(C(=O)OC(C)C)C1c1cccc([N+](=O)[O-])c1` (stereo not given), for which the Potency in experiment [1] is 2390 nM (active); in experiment [10] it was 601 nM (active). The Potency entry in experiment [2], in [4] and in [5] was “inactive” throughout. For the same molecule, the result in [3] and in experiment [9] was inactive.

Consider `O=C(O)Cc1cn(-c2ccccc2)nc1-c1ccc(Cl)cc1`, for which the Potency result in [1], in [2], in experiment [4], in experiment [7], in experiment [8] and in experiment [10] was “inactive” each time. Further, the call in experiment [3], in experiment [6] and in experiment [9] was inactive.

For the molecule `C[C@@H]1O[C@@H](O[C@@H]2[C@@H](O)[C@H](OCCc3ccc(O)c(O)c3)O[C@H](CO[C@@H]3O[C@H](CO)[C@@H](O)[C@H](O)[C@H]3O)[C@H]2OC(=O)/C=C/c2ccc(O)c(O)c2)[C@H](O)[C@H](O)[C@H]1O`, the Potency result in experiment [1], in experiment [2], in [5], in experiment [7], in [8] and in experiment [10] was “inactive” throughout. Also, the outcome in experiment [3], in [6] and in experiment [9] was inactive.
